Measurements published in PubChem BioAssay AID651813 (National Center for Advancing Translational Sciences (NCATS), 2012).
The whole screen tested about 2,100 compounds, of which about 1,100 (52%) were called active. Inconclusive results (about 27%) are left out. The set was probably picked from earlier hits. Some of the results follow. A number with no mark means an inactive call. Calls follow the shape of the dose curve; as a rule, active = well fitted inhibition curve with a large enough effect; inconclusive = small, poorly fitted or top-dose-only effect; inactive = no such curve, though single readings can be large or run the other way.

biological target: DNA dC->dU-editing enzyme APOBEC-3G (Homo sapiens) (UniProt Q9HC16); experiment: qHTS for inhibitors of Vif-A3G interactions: Cherry picks counterscreen; settings: HeLa A3G-eYFP + Vif (tagged APOBEC3G with the HIV-1 protein that degrades it), eYFP fluorescence, 24 h;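 also: hits raise yellow fluorescence by blocking Vif-driven A3G-eYFP degradation; nearly all actives have a fitted effect of over 70% in size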;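 as to max response: max response given as percent of control signal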
Sequence (Q9HC16 whole entry, looked up): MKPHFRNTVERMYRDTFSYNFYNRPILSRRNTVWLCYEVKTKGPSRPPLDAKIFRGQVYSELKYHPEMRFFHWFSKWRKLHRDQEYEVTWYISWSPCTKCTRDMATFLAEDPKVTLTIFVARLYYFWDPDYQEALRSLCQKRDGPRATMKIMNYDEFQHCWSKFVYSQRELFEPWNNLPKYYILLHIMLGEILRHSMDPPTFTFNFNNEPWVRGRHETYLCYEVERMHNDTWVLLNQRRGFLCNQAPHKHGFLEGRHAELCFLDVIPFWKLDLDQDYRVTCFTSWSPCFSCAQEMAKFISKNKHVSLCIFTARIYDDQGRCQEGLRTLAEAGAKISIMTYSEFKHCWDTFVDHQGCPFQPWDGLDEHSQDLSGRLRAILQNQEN
Outline: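 Readout is eYFP fluorescence (488 nm excitation, 500-530 nm emission) measured on Acumen Explorer after 24 h compound exposure, several concentrations, at 37 deg C. Cells: HeLa stably co-expressing Vif and C-terminally eYFP-tagged A3G; MG132 positive control.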
Potency is read from the fitted curve at half-maximal effect.

Compound | Potency | max response [%]
COc1cc(C(=O)N/N=C/C2CC=CCC2)cc(OC)c1OC (stereo unspecified) |  | -11.5
Cc1cc(C)c(N2C(=O)CC(Sc3ccccc3N)C2=O)c(C)c1 (stereo unspecified) | 17.7 µM (active) | 
Cn1c(/C=C/c2ccc([N+](=O)[O-])o2)nc2ccccc2c1=O | 14.6 µM (active) | 
COc1ccccc1N=C(C)C1=C(O)CC(c2ccccc2)CC1=O (stereo unspecified) | 0.559 µM (active) | 
CN(C)c1ccc(/C=C(\C#N)C(=O)Nc2nc3c(s2)CCN(Cc2ccccc2)C3)cc1 | 0.396 µM (active) | 
CC(/C=N/NC(=O)c1cc(-c2ccc3ccccc3c2)n[nH]1)=C\c1ccco1 | 14 µM (active) | 
CCN(CC)S(=O)(=O)c1cc([N+](=O)[O-])ccc1N=Nc1c(O)[nH]c2ccccc12 | 23.1 µM (active) | 
OCC[n+]1ccc(/C=C/c2c[nH]c3ccccc23)cc1 | 18.4 µM (active) | 
CSc1ccc(/C=N/NC(=O)c2ccccc2Cl)cc1 | 12.5 µM (active) | 
C=C(NC(=O)C(=C)NC(=O)c1csc(C2=NC3c4csc(n4)C4NC(=O)c5csc(n5)C(C(C)(O)C(C)O)NC(=O)C5CSC(=N5)/C(=C/C)NC(=O)C(C(C)O)NC(=O)c5csc(n5)C3(CC2)NC(=O)C(C)NC(=O)C(=C)NC(=O)C(=C)NC(=O)C(C(C)C)NC2C=Cc3c(C(C)O)cc(nc3C2O)C(=O)OC4C)n1)C(N)=O (stereo unspecified) | 7.04 µM (active) | 
COc1ccc(C(=O)c2sc3nc4c(c(C(F)(F)F)c3c2N)CN(C(C)=O)CC4)cc1OC | 18.4 µM (active) | 
COc1ccc(OC)c(NC(=O)c2sc3nc(Cc4ccccc4)cc(C(F)(F)F)c3c2N)c1 | 3.66 µM (active) | 
Nc1nc(-c2cc(O)ccc2[N+](=O)[O-])cc(-c2ccccc2)c1[N+](=O)[O-] | 14 µM (active) | 
O=C(NN=Cc1c(O)ccc2ccccc12)c1ccc2c(c1)OCO2 |  | 1.53
CN(/N=C/c1ccc(-c2ccc([N+](=O)[O-])cc2)o1)c1ccccc1 | 1.16 µM (active) | 
COc1ccccc1N=C1NC(=O)/C(=C/c2ccc(N(C)C)cc2)S1 |  | 38.1
S=c1[nH]cnc2sc(-c3ccccc3)cc12 |  | 1.89
O=C1C=C(Nc2ccc(Cl)cc2Cl)CC(c2ccco2)C1 (stereo unspecified) | 5.59 µM (active) | 
CCN(CC)c1ccc2cc(-c3nnc(-c4ccccc4)o3)c(=O)oc2c1 |  | 49.6
CSc1nsc(/C=C/Nc2ccc(C)cc2)c1C#N | 15.8 µM (active) | 
CCc1ccc(CNC(=O)Cc2ccc(NC(=O)C3=C(C)OCCS3)cc2)cc1 | 0.886 µM (active) | 
COc1ccc(NC(=O)c2ccc3c(c2)c(C)c(C)n3Cc2ccc(F)cc2)cc1 | 5.17 µM (active) | 
O=C(COc1ccccc1-c1ccccc1)NN=C1CCCC1 |  | -18.6

Compound | Potency | max response [%]
O=c1[nH]c(-c2cccnc2)nc2sc(-c3ccccc3)cc12 | 0.627 µM (active) | 
O=C(/C=C/c1cccs1)NCc1ccc2c(c1)OCO2 |  | -24.4
COc1ccccc1NC(=O)c1sc2ncn(CC(=O)Nc3ccccc3)c(=O)c2c1C | 18.4 µM (active) | 
CCOC(=O)c1sc(NC(=S)NC(=O)c2ccco2)nc1C |  | -15.3
c1ccc(-c2cnn3c(-c4ccccc4)c(-c4ccccc4)nc3n2)cc1 | 2.59 µM (active) | 
CCn1c(CNC(=O)c2cc(OC)c(OC)c(OC)c2)cc2cc(C)ccc21 |  | -10.2
O=C1c2ccccc2-c2onc3c(N4CCN(C5CCCCC5)CC4)cc(NCCO)c1c23 | 2.59 µM (active) | 
C/C(CCC(C)C)=N\NC(=S)NCc1ccccc1 |  | -18.4
COc1ccc(NC(=O)C2(C)Cc3c(-c4ccc5c(c4)OCO5)ccnc3O2)cn1 (stereo unspecified) | 7.04 µM (active) | 
Cc1ccc(O)c(Nc2c3ccccc3nc3ccccc23)c1 |  | 10.9
O=C(NC(=S)Nc1c(Cl)cc(Cl)cc1Cl)c1ccccc1 |  | 6.93
Cc1ccc(NC(=O)CSc2ccccc2NC(=O)c2cccc(Cl)c2)cc1Cl |  | 5.07
Cc1nnc(N2C(=O)c3cccc4c([N+](=O)[O-])ccc(c34)C2=O)s1 | 20.6 µM (active) | 
COc1ccc2cc(C(=O)C3CCCN(Cc4ccccn4)C3)ccc2c1 (stereo unspecified) |  | -1.88
O=c1[nH]c2ccccc2nc1/C=C(\O)c1cccs1 | 4.61 µM (active) | 
Cc1cccc(C)c1NC(=S)NC(C)CCc1ccccc1 (stereo unspecified) |  | -1.19
COc1cccc(-c2ccc3c(N)c(C(=O)c4ccc(Br)cc4)sc3n2)c1 | 20.6 µM (active) | 
Cc1ccc(S(=O)(=O)Nc2nc3ccccc3nc2Nc2cccc(S(=O)(=O)N3CCCC3)c2)cc1 | 23.1 µM (active) | 
COc1ccc(/C=N/NC(=O)c2ccccc2Cl)cc1CSc1nc2ccccc2s1 | 3.14 µM (active) | 
Cc1ccc(CNC(=O)C2CC(c3cc(C(F)(F)F)cc(C(F)(F)F)c3)=NO2)o1 (stereo unspecified) | 8.86 µM (active) | 
COc1cc(/C=C2\SC(=S)N(Nc3ncc(C(F)(F)F)cc3Cl)C2=O)ccc1O | 20.6 µM (active) | 
COC(=O)C1=COC(C)C2CN3CCc4c([nH]c5cc(OC)c(OC)cc45)C3CC12 (stereo unspecified) |  | -25.2
CCN(CC)c1nc2ccccc2nc1C(C#N)C(=O)NCCc1ccccc1 (stereo unspecified) | 13 µM (active) | 
